Measurements published in PubChem BioAssay (NCATS).
Where “and” joins values, the source holds several entries; their conditions need not be identical. Identical values can stand only once. Inconclusive results are not listed. Calls of active or inactive are those of the source. Unless noted, calls come from the whole dose curve; as a rule, active = well fitted curve in the direction sought with a large enough effect; inconclusive = small, poorly fitted or top-dose-only effect, or another doubt; inactive = no such curve, though single readings can be large; an effect the other way counts as inactive or inconclusive.

Assays:
[1] = Cell Viability - BJ (AID 421; calls by dose curve;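 note: potency is the fitted concentration of half-maximal effect; cells exposed to compound for 40 hours at 37 °C before readout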); settings: BJ fibroblast viability, qHTS
Procedure, shortened: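 Cytotoxicity in human BJ foreskin fibroblasts is scored as loss of cellular ATP after a 40-hour exposure, measured by luciferase luminescence. Controls are DMSO and 100 uM tamoxifen.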

[2] = Cell Viability - Jurkat (AID 426;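 active = dose-dependent loss of cell ATP signal giving a full or clear fitted curve, ranked by lower potency value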;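 note: potency is the fitted concentration of half-maximal effect; cells exposed to compound for 40 hours at 37 °C before ATP read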); settings: qHTS
Procedure, shortened: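 Luminescent ATP read-out (CellTiter-Glo, 20 min at room temperature) after 40 hr compound exposure at 37 °C of Jurkat E6-1 cells, 5000/well. Decreased ATP taken as cytotoxicity; AC50 from standard Hill equation.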

[3] = Cell Viability - SK-N-SH (AID 435; calls by dose curve;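 note: potency is the fitted concentration of half-maximal effect; compound exposure lasted 40 h at 37 °C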); settings: SK-N-SH neuroblastoma cell viability qHTS
Procedure, shortened: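 SK-N-SH human neuroblastoma cells (1500/well) were exposed to compounds in complete medium for 40 h at 37 °C, and intracellular ATP was then measured by CellTiter-Glo luminescence. AC50 was taken from Hill fits, normalized to DMSO and 100 uM tamoxifen.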

[4] = Cell Viability - N2a (AID 540); settings: N2a mouse neuroblastoma cell viability; at 92.2 µM (top of the series);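 note: plate controls were DMSO alone for no effect and tamoxifen control for full effect; nearly all actives have a fitted effect of over 45% in size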
Procedure, shortened: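 N2a mouse neuroblastoma, 1500 cells/well, 5 hr settle; compound 40 hr, 37 °C; CellTiter-Glo 20 min RT; luminescence; Hill-fit AC50.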

[5] = Cell Viability - Mesenchymal (AID 546); settings: mesenchymal cells viability, qHTS; series mostly up to 91.7 µM;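 note: cells exposed to compound for 40 hours before reading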
Procedure, shortened: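 In this qHTS cytotoxicity format, glomerulus-derived human mesenchymal kidney cells received compound for 40 hr, then luciferase-based ATP quantitation. Concentration-response data were fitted with the Hill equation.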

[6] = Cellular Toxicity (caspase-3) MRC-5 (AID 659); settings: MRC-5 cells, luminescence, normalized: DMSO 0%, 10 µM staurosporine 100%; series mostly up to 91.7 µM
Procedure, shortened: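 Apoptosis readout in MRC-5 cells: luciferase light generated after caspase 3/7 cleaves a peptide-aminoluciferin substrate, measured post 16 hr compound incubation at 37 °C.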

[7] = Cellular Toxicity (caspase-3) Mesangial (AID 660); settings: mesangial cells, normalized: DMSO 0%, 100 µM tamoxifen 100%; series mostly up to 91.7 µM;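 note: combined caspase 3 and 7 activity read by Caspase-Glo luminescence; cells exposed to compound for 16 h before the caspase read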
Procedure, shortened: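 Luminescent Caspase-Glo 3/7 readout (aminoluciferin substrate cleavage, 20 min RT) after 16 h compound exposure at 37 °C of normal human mesangial cells. Signal increase normalized between DMSO basal and 100 uM tamoxifen; Hill-equation AC50.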

[8] = Confirmation and Secondary Assay for Modulators of Hemoglobin Beta Chain Splicing at IVS2 705 locus (AID 930); settings: HeLa EGFP-705 splicing reporter, GFP fluorescence, 48 h; series mostly up to 46.1 µM;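 note: HeLa cells stably expressing the EGFP-705 splicing reporter; GFP fluorescence per well restored by corrected splicing of the IVS2-705 intron in EGFP; % of control where 0% means no effect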
Procedure, shortened: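 Splice-correction reporter: EGFP cDNA split by beta-globin intron 2 bearing the 705 mutation, stably in HeLa. Compound incubation 2 days, 37C; fluorescent objects 5-250 µm summed per well.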

[9] = MultiTox-Fluor Cytotoxicity Assay - LYMP1-001 - Dead Cells (AID 946); settings: LYMP1-001 lymphoblastoid cells, dead-cell protease fluorescence; series mostly up to 92.2 µM; note: potency is the fitted concentration of half-maximal effect
Procedure, shortened: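 Seed 2500 LYMP1-001 cells/well, incubate 5 hr at 37 C; add compound, 16 hr at 37 C; add MultiTox-Fluor reagent, 60 min RT; read dead-cell fluorescence Ex/Em=485/520. Normalize to DMSO and 15 uM tetraoctylammonium bromide.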

[10] = MultiTox-Fluor Cytotoxicity Assay - LYMP1-001 - Live Cells (AID 947); settings: LYMP1-001 lymphoblastoid cells, live-cell protease fluorescence viability; series mostly up to 92.2 µM; note: potency is the fitted concentration of half-maximal effect;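 for activity change, negative = cytotoxicity: 0% = DMSO only and full inhibition = tetraoctylammonium bromide control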
[11] = Cell Viability - LYMP2-003 (AID 965); settings: LYMP2-003 lymphoblastoid cell viability; series mostly up to 92.2 µM;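 note: cells exposed to compounds for 24 h before reading; nearly all actives have a fitted effect of over 50% in size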; note: potency is the fitted concentration of half-maximal effect;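 for activity change, negative = cytotoxicity: 0% = DMSO only and full effect = 92 µM tetraoctylammonium bromide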
Procedure, shortened: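 Human lymphoblastoid cells (2500/well) were pre-incubated 5 hr at 37 C, then exposed to compounds over a concentration range for 24 hr at 37 C. Intracellular ATP was read by CellTiter-Glo luminescence; AC50 came from Hill-equation fits.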

[12] = Cell Viability - LYMP2-021 (AID 974); settings: LYMP2-021 lymphoblastoid cells viability; series mostly up to 92.2 µM;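 note: compound exposure lasts 24 hours at 37 °C; nearly all actives have a fitted effect of over 55% in size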; note: potency is the fitted concentration of half-maximal effect; for activity change, negative = cytotoxicity: % is set by controls: 0 for no effect and ±100 for the full control effect
Procedure, shortened: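 ATP luminescence (CellTiter-Glo, 30 min RT) after 24 h compound exposure at 37 C; 2500 human lymphoblastoid cells/well, 5 h settle beforehand. Cytotoxicity = concentration-dependent ATP drop, AC50 by Hill fit.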

[13] = Cell Viability - LYMP2-002 (AID 977); settings: LYMP2-002 lymphoblastoid cell viability, qHTS; series mostly up to 92.2 µM; note: potency is the fitted concentration of half-maximal effect
Procedure, shortened: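 In this qHTS viability screen, 2500 human lymphoblastoid cells per well receive compound for 24 hr at 37 C, and luciferase-based ATP luminescence gives the viability signal. Tetraoctylammonium bromide serves as positive control.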

[14] = Cell Viability - LYMP2-012 (AID 982); settings: LYMP2-012 lymphoblastoid cell viability qHTS; series mostly up to 92.2 µM;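 note: cellular ATP by luciferase luminescence where a drop means cytotoxicity; cells exposed to compound for one day before reading; nearly all actives have a fitted effect of over 55% in size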; note: potency is the fitted concentration of half-maximal effect;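 for activity change, negative = cytotoxicity: 0% = DMSO only and full loss = 92 µM tetraoctylammonium bromide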
[15] = Cell Viability - LYMP2-016 (AID 984); settings: LYMP2-016 lymphoblastoid cell viability, qHTS; series mostly up to 92.2 µM; note: nearly all actives have a fitted effect of over 55% in size; note: potency is the fitted concentration of half-maximal effect; for activity change, negative = cytotoxicity: % is set by controls: 0 for no effect and ±100 for the full control effect
Procedure, shortened: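 Human lymphoblastoid cells (LYMP2-016), 2500/well in complete medium, preincubated 5 hr at 37 C, then compound-treated 24 hr at 37 C. Intracellular ATP read by CellTiter-Glo luminescence after 30 min at room temperature; AC50 from Hill-equation concentration-response fits.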

[16] = Cell Viability - LYMP2-022 (AID 987); settings: LYMP2-022 lymphoblastoid cell viability; series mostly up to 92.2 µM; note: nearly all actives have a fitted effect of over 55% in size; note: potency is the fitted concentration of half-maximal effect
Procedure, shortened: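 Luminescent ATP read-out (CellTiter-Glo, 30 min, RT) after 24 hr, 37 C compound exposure of 2500 human lymphoblastoid cells/well in complete medium. Cytotoxicity taken as concentration-dependent ATP loss; AC50 from standard Hill equation.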

[17] = Cell Viability - LYMP2-026 (AID 989); settings: LYMP2-026 lymphoblastoid cell viability, qHTS; series mostly up to 92.2 µM; note: nearly all actives have a fitted effect of over 50% in size; note: potency is the fitted concentration of half-maximal effect
Procedure, shortened: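 qHTS cytotoxicity: 2500 cells/well, 5 hr 37 C, compound 24 hr 37 C, CellTiter-Glo 30 min RT, luminescence. Tetraoctylammonium bromide positive control. AC50 via standard Hill fit.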

[18] = target: Peroxisome proliferator-activated receptor delta (Homo sapiens) (UniProt Q03181); assay: qHTS assay for small molecule agonists of peroxisome proliferator-activated receptor delta signaling (AID 588534; calls by dose curve;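 note: 0% = DMSO basal wells and 100% = positive control agonist at 10 µM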); settings: HEK293T PPARdelta-UAS-bla, beta-lactamase ratio, 18 h; series mostly up to 76.7 µM
Procedure, shortened: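 Titration series tested in agonist mode on beta-lactamase reporter cells; 18 hrs at 37 C after a 5 hr pre-incubation. Readout: CCF4 fluorescence, 2 hrs RT. Hill equation gives EC50 and maximal response.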

[19] = target: Pyruvate kinase PKM (Homo sapiens) (UniProt P14618); assay: qHTS Assay for Activators of Human Muscle Pyruvate Kinase (AID 954; active = well fitted curve in the direction sought with a large enough effect, not every such curve was filed as active;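 note: 0% = uninhibited enzyme and -100% = no enzyme or full thiadiazolimine inhibition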); settings: purified human muscle pyruvate kinase, luciferase-coupled luminescence, 1 h; series mostly up to 57.5 µM
Procedure, shortened: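 PKM2, human, >95% pure, 0.1 nM; PEP 0.5 mM (Km), ADP 0.1 mM; 50 mM imidazole pH 7.2, 50 mM KCl, 0.01% Tween 20, 0.05% BSA; 1 h RT; luciferase luminescence readout.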

[20] = target: Vitamin D3 receptor (Homo sapiens) (UniProt P11473); assay: qHTS assay for small molecule agonists of vitamin D receptor signaling (AID 588543; calls by dose curve;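 note: 0% = DMSO basal and 100% = reference agonist control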); settings: HEK293T VDR-UAS-bla, beta-lactamase ratio, 16 h; series mostly up to 76.8 µM
Procedure, shortened: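 GeneBLAzer VDR-UAS-bla HEK293T cells in 2% charcoal-stripped FBS medium were dosed with compound titrations for 16 h at 37 °C; CCF4 β-lactamase readout (405 nm ex, 460/530 nm em). EC50 and efficacy from Hill fits, normalized to 50 nM calcitriol (100%) and DMSO (0%).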

Sequence of Vitamin D3 receptor (Homo sapiens) (P11473 whole entry, looked up): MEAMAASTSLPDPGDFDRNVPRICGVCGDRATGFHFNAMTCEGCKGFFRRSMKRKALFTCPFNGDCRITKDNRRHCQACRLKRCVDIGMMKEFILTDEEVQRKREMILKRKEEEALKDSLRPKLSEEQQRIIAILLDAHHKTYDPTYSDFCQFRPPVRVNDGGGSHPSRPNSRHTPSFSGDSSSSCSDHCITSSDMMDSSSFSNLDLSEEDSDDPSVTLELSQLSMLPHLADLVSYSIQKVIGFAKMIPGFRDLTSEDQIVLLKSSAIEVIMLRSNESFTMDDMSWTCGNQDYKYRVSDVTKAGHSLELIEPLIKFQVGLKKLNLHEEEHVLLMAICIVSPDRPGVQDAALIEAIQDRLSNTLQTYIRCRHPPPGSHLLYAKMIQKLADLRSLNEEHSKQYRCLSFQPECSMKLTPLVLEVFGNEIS
Sequence of Peroxisome proliferator-activated receptor delta (Homo sapiens) (Q03181 whole entry, looked up): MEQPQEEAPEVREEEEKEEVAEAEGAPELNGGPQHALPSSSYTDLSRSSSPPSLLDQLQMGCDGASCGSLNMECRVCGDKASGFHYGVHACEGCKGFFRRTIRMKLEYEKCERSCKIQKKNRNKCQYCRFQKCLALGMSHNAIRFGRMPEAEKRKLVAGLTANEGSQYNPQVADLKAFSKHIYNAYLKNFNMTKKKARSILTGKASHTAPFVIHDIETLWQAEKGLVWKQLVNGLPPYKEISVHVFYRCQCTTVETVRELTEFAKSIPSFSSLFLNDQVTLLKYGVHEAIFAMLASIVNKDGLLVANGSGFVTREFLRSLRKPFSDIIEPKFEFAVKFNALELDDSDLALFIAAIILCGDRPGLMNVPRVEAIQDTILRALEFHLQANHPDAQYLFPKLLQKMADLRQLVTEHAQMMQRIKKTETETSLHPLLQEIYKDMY
Sequence of Pyruvate kinase PKM (Homo sapiens) (P14618 whole entry, looked up): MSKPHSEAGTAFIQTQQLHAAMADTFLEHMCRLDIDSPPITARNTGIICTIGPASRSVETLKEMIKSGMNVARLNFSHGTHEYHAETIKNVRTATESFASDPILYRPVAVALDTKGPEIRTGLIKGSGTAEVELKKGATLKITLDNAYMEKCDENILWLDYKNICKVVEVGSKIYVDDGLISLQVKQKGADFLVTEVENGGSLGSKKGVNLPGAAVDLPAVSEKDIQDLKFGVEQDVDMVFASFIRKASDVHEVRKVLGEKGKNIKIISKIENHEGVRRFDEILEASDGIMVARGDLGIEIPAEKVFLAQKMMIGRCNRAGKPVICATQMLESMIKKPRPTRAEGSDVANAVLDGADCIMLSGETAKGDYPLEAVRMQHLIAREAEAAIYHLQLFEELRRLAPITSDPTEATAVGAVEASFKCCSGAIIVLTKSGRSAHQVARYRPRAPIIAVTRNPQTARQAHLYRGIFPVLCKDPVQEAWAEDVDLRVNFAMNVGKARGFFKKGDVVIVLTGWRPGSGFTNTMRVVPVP

C=CCc1ccc(OC)cc1
inactive: Potency [1] > 92 µM | Potency [2] > 92 µM | Potency [3] > 92 µM | activity change, negative = cytotoxicity [4] -8.37% | outcome [5] | outcome [6] | outcome [7] | Potency [8] | Potency [9] | Potency [10] | Potency [11] | Potency [12] | Potency [13] | Potency [14] | Potency [15] | Potency [16] | Potency [17] | outcome [18]

CC[C@@]1(c2ccc(N)cc2)CCC(=O)NC1=O
inactive: outcome [19]

NC[C@H](O)c1ccc(O)cc1
inactive: outcome [19]

C[N+]1(C)[C@@H]2CC[C@H]1CC(OC(=O)[C@@H](CO)c1ccccc1)C2 (some centres undefined)
inactive: outcome [19]

C[C@H](NC(C)(C)C)C(=O)c1cccc(Cl)c1
inactive: outcome [19]

CN1CC[C@]2(C)c3cc(O)ccc3N(C)[C@@H]12
inactive: outcome [19]

COc1ccc(OC)c([C@H](O)[C@H](C)N)c1
inactive: outcome [19]

C[C@]12CC[C@H](O)C[C@@H]1CC[C@H]1[C@H]2CC[C@]2(C)C(=O)CC[C@@H]12
inactive: outcome [19]

CS(=N)(=O)CC[C@@H](N)C(=O)O (some centres undefined)
inactive: outcome [19]

CC(C)N(CC[C@@](C(N)=O)(c1ccccc1)c1ccccn1)C(C)C
inactive: outcome [19]

CNC(=O)N(C)c1nnc(C(C)(C)C)s1
inactive: Potency [8] | outcome [20]

O=C1C(Cl)=C(Cl)C(=O)C(Cl)=C1Cl
inactive: outcome [6] | outcome [7] | Potency [8]
active: Potency [1] 50.5 µM | Potency [2] 9.41 µM | Potency [3] 40.5 µM | activity change, negative = cytotoxicity [4] -88.2% | Potency [9] 12.6 µM | Potency [10] 39.8 µM | Potency [11] 20 µM | Potency [12] 12.6 µM | Potency [13] 25.1 µM | Potency [14] 15.8 µM | Potency [15] 25.1 µM | Potency [16] 15.8 µM | Potency [17] 25.1 µM

O=C(O)COc1ccc(Cl)cc1Cl
inactive: Potency [1] > 92 µM | Potency [2] > 92 µM | Potency [3] > 92 µM | activity change, negative = cytotoxicity [4] 9.64% and 3.72% | outcome [5] | outcome [6] | outcome [7] | Potency [9] | Potency [10] | Potency [11] | Potency [12] | Potency [13] | Potency [14] | Potency [15] | Potency [16] | Potency [17] | outcome [20]

CCNc1nc(Cl)nc(NC(C)C)n1
inactive: Potency [1] > 92 µM | Potency [2] > 92 µM | Potency [3] > 92 µM | activity change, negative = cytotoxicity [4] -4.9% | outcome [5] | outcome [6] | outcome [7] | Potency [8] | Potency [9] | Potency [10] | Potency [11] | Potency [12] | Potency [13] | Potency [14] | Potency [15] | Potency [16] | Potency [17] | outcome [18] | outcome [20]

CCCCCCCCCc1ccc(O)cc1
active: Potency [9] 39.8 µM
inactive: Potency [2] > 92 µM | outcome [5] | Potency [8] | Potency [11] | Potency [12] | Potency [13] | Potency [14] | Potency [15] | Potency [16] | Potency [17] | outcome [18] | outcome [20]

ClC1=C(Cl)C2(Cl)C3C4CC(C5OC45)C3C1(Cl)C2(Cl)Cl (centres undefined)
inactive: Potency [1] > 92 µM | Potency [3] > 92 µM | outcome [6] | outcome [7] | Potency [8] | outcome [18] | outcome [20]
active: Potency [9] 31.6 µM | Potency [10] 15.8 µM | Potency [11] 25.1 µM | Potency [12] 39.8 µM | Potency [13] 31.6 µM | Potency [14] 39.8 µM | Potency [15] 50.1 µM | Potency [16] 39.8 µM | Potency [17] 39.8 µM

CCc1cccc(CC)c1N(COC)C(=O)CCl
active: Potency [2] 54 µM
inactive: Potency [3] > 92 µM | activity change, negative = cytotoxicity [4] -5.69% | outcome [5] | outcome [6] | outcome [7] | Potency [8] | Potency [10] | outcome [18] | outcome [20]

COP(=S)(OC)Oc1ccc([N+](=O)[O-])cc1
inactive: Potency [1] > 92 µM | Potency [2] > 92 µM | Potency [3] > 92 µM | activity change, negative = cytotoxicity [4] -21.2% | outcome [5] | outcome [6] | outcome [7] | Potency [9] | Potency [10] | Potency [11] | Potency [12] | Potency [13] | Potency [14] | Potency [15] | Potency [16] | Potency [17] | outcome [18] | outcome [20]

COC(=O)NC(=S)Nc1ccccc1NC(=S)NC(=O)OC
inactive: Potency [1] > 92 µM | activity change, negative = cytotoxicity [4] -2.43% | outcome [5] | outcome [6] | outcome [7] | Potency [8] | Potency [9] | Potency [10] | Potency [11] | Potency [12] | Potency [13] | Potency [14] | Potency [15] | Potency [16] | Potency [17] | outcome [18] | outcome [20]

ClC(Cl)=C(c1ccc(Cl)cc1)c1ccc(Cl)cc1
inactive: Potency [1] > 92 µM | Potency [2] > 92 µM | Potency [3] > 92 µM | activity change, negative = cytotoxicity [4] -14.6% | outcome [5] | outcome [6] | outcome [7] | Potency [8] | Potency [9] | Potency [10] | Potency [11] | Potency [12] | Potency [13] | Potency [14] | Potency [15] | Potency [16] | Potency [17] | outcome [18] | outcome [20]
